Measured values taken from PubChem BioAssay.
The source made the active and inactive calls. Unless noted, no rule for the calls is given here.

Legend:
[1] = anti-His antibody binders, primary screen, artefact control for SMM control protein annotation, biochemical, small-molecule microarray, 635 nm fluorescence (AID 1128); conditions: anti-His Alexa647 antibody binding, higher = more signal;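 also: score merges feature fluorescence with signal-to-noise for each printed compound spot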
[2] = test system: Human papillomavirus type 1a E7 protein (residues 1-88); experiment: HPV1a E7 small-molecule binders, primary screen, biochemical, small-molecule microarray, residues 1-88, 635 nm (AID 1129); conditions: small-molecule microarray binding, fluorescence 635 nm; higher = more signal
[3] = biological target: Focal adhesion kinase 1 (Homo sapiens) (UniProt Q05397); experiment: small-molecule microarray binders of FAK, primary screen, biochemical, 635/667 nm fluorescence, BSA, DTT (AID 1130); conditions: PTK2 binding, 635 nm fluorescence, higher = more signal;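 also: composite of spot emission at 667 nm and signal to noise over triplicate slides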
[4] = test system: Fibrinogen (Alexa647-labelled); experiment: fibrinogen binders on compound microarrays, profiling panel, artefact control for SMM control-protein annotation, biochemical, small-molecule microarray, 635/667 nm fluorescence (AID 1131); conditions: fibrinogen-A647 binding fluorescence, higher = more signal;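 also: z-score merges 667 nm fluorescence with per-spot signal-to-noise over triplicate slides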
[5] = biological target: Follistatin (Homo sapiens) (UniProt P19883); experiment: follistatin binders on small-molecule microarrays, primary screen, biochemical, small-molecule microarray, 635/667 nm fluorescence (AID 1132); conditions: FST binding, 635 nm fluorescence, higher = more signal
[6] = biological target: Fibroblast growth factor 2 (Homo sapiens) (UniProt P09038); experiment: FGF2 binders on small-molecule microarrays, primary screen, biochemical, small-molecule microarray, 635/667 nm fluorescence (AID 1133); conditions: small-molecule microarray binding, FGF2, fluorescence 635/667; higher = more signal
[7] = mitochondrial membrane potential change in A549 cells, profiling panel, cell-based, JC-1 fluorescence, basal, 24 h, 100 nL (AID 1138); conditions: higher = more signal;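 also: A549 lung adenocarcinoma cells under basal conditions with no added stimulus; test concentration not given here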
Lefty1 = Lefty1 binders on small-molecule microarrays, primary screen, biochemical, small-molecule microarray, 635/667 nm fluorescence (AID 1139); conditions: small-molecule microarray binding, fluorescence 635/667; higher = more signal
[8] = test system: wheat germ agglutinin (Triticum aestivum), Alexa647-labelled; experiment: wheat germ agglutinin binders on compound microarrays, profiling panel, artefact control for SMM control-protein annotation, biochemical, small-molecule microarray, 635/667 nm fluorescence (AID 1140); conditions: WGA-A647 binding, 635 nm fluorescence, higher = more signal;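 also: score merges 667 nm feature emission with signal to noise over triplicate slides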
[9] = biological target: Luciferin 4-monooxygenase (Photinus pyralis) (UniProt P08659); experiment: firefly luciferase enzyme inhibitors, primary screen, biochemical, luminescence, purified enzyme, 2006 set (AID 1141); conditions: SteadyGlo luminescence, 30 min, higher = more signal, called active from +8 up or from −8 down;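 also: cell-free assay with purified firefly luciferase at 100 ng per well in PBS; test concentration not given here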
[10] = test system: Wnt5a (protein binding on small-molecule microarray); experiment: Wnt5a binders on small-molecule microarray, primary screen, biophysical, 635/667 nm fluorescence (AID 1142); conditions: 635 nm fluorescence, higher = more signal;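 also: fluorescence read at 667 nm with signal to noise per printed feature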
[11] = cell viability in Huh7 cells, primary screen, cytotoxicity control for HCV replication inhibitor project, CellTiter-Glo luminescence, basal, 48 h (AID 1143); conditions: Huh7 HCV replicon, higher = more signal, called active from +8 up or from −8 down;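 also: Huh7 hepatoma cells carrying a hepatitis C replication reporter with no stimulus; test concentration not given here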
[12] = P. aeruginosa biofilm formation inhibitors, primary screen, PAO1 strain, BacTiter-Glo luminescence, LB-PBS (AID 1144); conditions: 12 h, higher = more signal
[13] = CREB reporter modulators without forskolin, primary screen, cell-based, PC12, CRE-LacZ reporter, unstimulated (AID 1145); conditions: no forskolin, luminescence, 4.5 h, higher = more signal, called active from +8 up or from −8 down
[14] = CREB reporter modulators under forskolin, primary screen, cell-based, PC12, CRE-LacZ reporter, forskolin-stimulated (AID 1146); conditions: luminescence, 4.5 h, higher = more signal, called active from +8 up or from −8 down;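 also: PC12 cells with 6xCRE LacZ reporter stimulated by forskolin 10 µM; beta-galactosidase reporter signal reflecting CREB driven transcription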
[15] = biological target: Streptavidin (Streptomyces avidinii) (UniProt P22629); experiment: streptavidin binders on small-molecule microarray, primary screen, artefact control for SMM compound annotation, biophysical, 635/667 nm fluorescence (AID 1147); conditions: streptavidin binding, higher = more signal;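 also: signal reflects streptavidin binding to arrayed compounds as a control protein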
[16] = small-molecule binders of probe aInhba, primary screen, biochemical, small-molecule microarray, 635/667 nm fluorescence (AID 1148); conditions: higher = more signal;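 also: score merges 667nm spot fluorescence with signal-to-noise for antibody binding to printed compounds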
Torsin-1A (Homo sapiens) [17] = biological target: Torsin-1A (Homo sapiens) (UniProt O14656); experiment: torsin A binders from cell lysate, primary screen, small-molecule microarray, wild-type, 635/667 nm (AID 1149); conditions: COS7 hTOR1A-WT lysate, 635 nm fluorescence, higher = more signal
Torsin-1A (Homo sapiens) [18] = biological target: Torsin-1A (Homo sapiens) (UniProt O14656); experiment: small-molecule binders of mutant TOR1A in lysate, primary screen, cell lysate, small-molecule microarray, COS7 lysate, 635/667 nm fluorescence (AID 1150); conditions: COS7 hTOR1A mutant lysate, 635 nm fluorescence, higher = more signal;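 also: score pools 667 nm emission and signal to noise measuring lysate protein binding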
[19] = test system: Sonic hedgehog protein (Shh); experiment: small-molecule binders of Shh protein, primary screen, biochemical, small-molecule microarray, 635/667 nm fluorescence (AID 1151); conditions: small-molecule microarray binding, 635 nm fluorescence; higher = more signal;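 also: Shh protein binding to compounds spotted on small-molecule microarray slides; score combines spot fluorescence intensity with signal-to-noise across triplicate slides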

Chain of Streptavidin (Streptomyces avidinii) (P22629 whole entry, looked up): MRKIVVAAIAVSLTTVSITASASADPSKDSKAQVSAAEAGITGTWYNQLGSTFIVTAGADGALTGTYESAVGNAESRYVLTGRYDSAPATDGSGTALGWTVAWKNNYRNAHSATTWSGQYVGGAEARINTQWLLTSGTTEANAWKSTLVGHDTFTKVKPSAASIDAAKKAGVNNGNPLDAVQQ
Chain of Torsin-1A (Homo sapiens) (O14656 whole entry, looked up): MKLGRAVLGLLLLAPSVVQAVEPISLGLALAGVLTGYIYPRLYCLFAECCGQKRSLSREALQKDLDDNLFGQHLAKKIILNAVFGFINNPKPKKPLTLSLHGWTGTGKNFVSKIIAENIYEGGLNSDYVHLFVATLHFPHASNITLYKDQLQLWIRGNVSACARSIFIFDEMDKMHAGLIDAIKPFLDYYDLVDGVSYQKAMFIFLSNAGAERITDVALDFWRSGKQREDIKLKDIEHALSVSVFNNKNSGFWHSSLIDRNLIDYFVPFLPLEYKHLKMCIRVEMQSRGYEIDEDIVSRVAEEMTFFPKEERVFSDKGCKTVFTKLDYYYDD
Chain of Focal adhesion kinase 1 (Homo sapiens) (Q05397 whole entry, looked up): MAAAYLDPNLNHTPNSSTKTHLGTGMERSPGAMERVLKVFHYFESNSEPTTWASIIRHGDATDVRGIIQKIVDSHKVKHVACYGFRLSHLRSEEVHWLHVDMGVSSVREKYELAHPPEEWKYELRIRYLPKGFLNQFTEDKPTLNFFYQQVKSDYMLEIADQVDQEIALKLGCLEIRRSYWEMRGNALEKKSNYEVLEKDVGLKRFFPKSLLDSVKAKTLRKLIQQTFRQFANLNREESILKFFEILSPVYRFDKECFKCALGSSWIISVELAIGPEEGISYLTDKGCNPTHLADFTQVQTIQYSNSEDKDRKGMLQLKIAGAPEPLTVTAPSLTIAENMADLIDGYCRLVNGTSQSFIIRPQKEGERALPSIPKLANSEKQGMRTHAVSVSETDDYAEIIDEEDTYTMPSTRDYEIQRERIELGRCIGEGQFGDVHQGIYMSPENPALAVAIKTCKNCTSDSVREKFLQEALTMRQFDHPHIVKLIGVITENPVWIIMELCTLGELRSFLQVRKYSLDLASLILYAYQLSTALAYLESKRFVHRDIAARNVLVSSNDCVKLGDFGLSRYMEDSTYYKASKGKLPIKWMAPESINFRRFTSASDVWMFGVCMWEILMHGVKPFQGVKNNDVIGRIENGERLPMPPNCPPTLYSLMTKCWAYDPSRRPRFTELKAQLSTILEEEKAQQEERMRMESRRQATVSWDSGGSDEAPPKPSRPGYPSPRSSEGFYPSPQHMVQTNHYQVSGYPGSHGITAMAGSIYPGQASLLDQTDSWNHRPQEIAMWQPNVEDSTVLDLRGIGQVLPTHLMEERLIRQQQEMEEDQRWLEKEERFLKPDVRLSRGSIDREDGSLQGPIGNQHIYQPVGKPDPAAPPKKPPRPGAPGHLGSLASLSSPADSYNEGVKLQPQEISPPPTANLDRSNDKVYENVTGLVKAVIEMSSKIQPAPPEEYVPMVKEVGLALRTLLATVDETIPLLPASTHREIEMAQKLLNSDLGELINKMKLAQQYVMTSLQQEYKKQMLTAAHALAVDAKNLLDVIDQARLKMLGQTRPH
Chain of Follistatin (Homo sapiens) (P19883 whole entry, looked up): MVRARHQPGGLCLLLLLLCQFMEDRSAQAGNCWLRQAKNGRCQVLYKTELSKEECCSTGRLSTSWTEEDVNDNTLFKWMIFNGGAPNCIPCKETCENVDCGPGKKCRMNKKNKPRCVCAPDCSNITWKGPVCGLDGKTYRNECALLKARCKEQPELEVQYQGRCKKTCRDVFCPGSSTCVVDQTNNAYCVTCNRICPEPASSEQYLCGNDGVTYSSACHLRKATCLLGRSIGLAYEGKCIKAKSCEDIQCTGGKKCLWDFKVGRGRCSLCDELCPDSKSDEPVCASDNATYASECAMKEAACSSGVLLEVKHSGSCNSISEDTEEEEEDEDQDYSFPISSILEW
Chain of Luciferin 4-monooxygenase (Photinus pyralis) (P08659 whole entry, looked up): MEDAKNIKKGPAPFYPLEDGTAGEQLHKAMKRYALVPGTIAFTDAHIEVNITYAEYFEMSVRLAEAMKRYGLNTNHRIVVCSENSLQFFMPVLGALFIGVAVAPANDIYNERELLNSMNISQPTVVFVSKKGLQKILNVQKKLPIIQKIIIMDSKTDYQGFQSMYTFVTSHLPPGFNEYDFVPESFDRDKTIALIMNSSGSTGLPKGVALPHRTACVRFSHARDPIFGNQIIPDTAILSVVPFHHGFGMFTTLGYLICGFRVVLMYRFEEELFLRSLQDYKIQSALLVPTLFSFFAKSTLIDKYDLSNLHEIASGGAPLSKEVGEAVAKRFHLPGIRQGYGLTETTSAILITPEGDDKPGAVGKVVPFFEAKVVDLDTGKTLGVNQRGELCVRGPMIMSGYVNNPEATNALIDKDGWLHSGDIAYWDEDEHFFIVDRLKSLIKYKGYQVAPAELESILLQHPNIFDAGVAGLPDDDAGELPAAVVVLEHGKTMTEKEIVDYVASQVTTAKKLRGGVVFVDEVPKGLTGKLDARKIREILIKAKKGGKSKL
Chain of Fibroblast growth factor 2 (Homo sapiens) (P09038 whole entry, looked up): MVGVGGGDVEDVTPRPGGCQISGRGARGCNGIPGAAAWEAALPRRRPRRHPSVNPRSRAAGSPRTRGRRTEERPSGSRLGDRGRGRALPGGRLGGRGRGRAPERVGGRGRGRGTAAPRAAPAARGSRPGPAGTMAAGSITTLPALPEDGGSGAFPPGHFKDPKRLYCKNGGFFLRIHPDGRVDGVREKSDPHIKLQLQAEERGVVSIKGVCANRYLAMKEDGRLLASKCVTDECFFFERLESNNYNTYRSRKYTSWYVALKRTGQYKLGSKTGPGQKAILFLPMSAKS

| Compound | composite z-score [1] | composite z-score [2] | composite z-score [3] | composite z-score [4] | composite z-score [5] | composite z-score [6] | z-score [7] | composite z-score (Lefty1) | composite z-score [8] | z-score [9] | composite z-score [10] | z-score [11] | z-score [12] | z-score [13] | z-score [14] | composite z-score [15] | composite z-score [16] | composite z-score (Torsin-1A (Homo sapiens) [17]) | composite z-score (Torsin-1A (Homo sapiens) [18]) | composite z-score [19] |
| --- | --- | --- | --- | --- | --- | --- | --- | --- | --- | --- | --- | --- | --- | --- | --- | --- | --- | --- | --- | --- |
| COC(=O)[C@@]1(Cc2ccc(F)cc2)[C@H]2c3cc(C(=O)N(C)C)n(CCF)c3C[C@H]2CN1C(=O)c1ccccc1 | 1.67 | 0.911 | 0.0655 | 0.911 | -0.0051 | -0.162 | 0.656 | -0.45 | 0.338 | -1.09 (inactive) | 0.101 | -1.56 (inactive) | -0.501 (inactive) | -0.375 (inactive) | 0.25 (inactive) | 0.471 | 0.117 | 0.632 | 0.606 | -0.447 |
| O=C1N(Cc2ccccc2)Cc2ccccc2C[C@@]12COC(c1ccc(OCCCO)cc1)=N2 | 2.26 | 1.16 | 0.622 | -0.143 | 1.39 | 0.22 | -0.503 | -0.197 | 0.196 | -1.26 (inactive) | 0.165 | -5.94 (inactive) | 1.31 (inactive) | 1.45 (inactive) | -2.33 (inactive) | -0.0644 | 0.108 | 0.356 | 0.695 | 0.0301 |
| COCCCNC(=O)[C@@]1(c2ccc([N+](=O)[O-])cc2)CC(=O)N(C2CCCCC2)[C@@H]1c1ccc(CO)cc1I | 3.3 | 1.2 | 0.964 | 0.014 | 1.45 | 1.44 | 2.77 | 0.418 | 0.524 | -0.883 (inactive) | 0.0398 | -3.87 (inactive) | 0.239 (inactive) | 0.414 (inactive) | -0.543 (inactive) | -0.16 | 0.0575 | 0.95 | 1.39 | 1.81 |
| COCCOC(=O)N1C(=O)[C@@]2(c3cc(C#CC4=CCCCC4)ccc31)[C@H](C(=O)N1CCCCCCC1)[C@H]1C(=O)O[C@H](c3ccccc3)[C@H](c3ccccc3)N1[C@@H]2c1ccccc1OCCO | 0.316 | 1.19 | 0.391 | 0.461 | 1.42 | 0.679 | -1 | 1.01 | 0.275 | 0.104 (inactive) | 0.393 | -5.21 (inactive) | -1.33 (inactive) | -1.7 (inactive) | -1.11 (inactive) | 1.04 | 0.806 | 0.801 | 0.824 | 1.62 |
| COC(=O)C(CC#Cc1ccc2c(c1)[C@]1(C(=O)N2)[C@H](C(N)=O)[C@H]2C(=O)O[C@H](c3ccccc3)[C@H](c3ccccc3)N2[C@@H]1c1ccccc1OCCO)C(=O)OC | 1.25 | 1.22 | 0.474 | 0.591 | 0.917 | 0.535 | -1.05 | 0.607 | 0.775 | -0.638 (inactive) | 0.151 | -6.25 (inactive) | -0.451 (inactive) | 0.362 (inactive) | -0.955 (inactive) | -0.0001 | -0.152 | 0.544 | 1.48 | 1.07 |
| COCCOC(=O)N1C(=O)[C@@]2(c3ccccc31)[C@H](C(=O)Nc1nc3ccccc3s1)[C@H]1C(=O)O[C@H](c3ccccc3)[C@H](c3ccccc3)N1[C@@H]2c1ccccc1OCCO | 1.55 | 1.19 | -0.0016 | 0.941 | 1.17 | 0.676 | -2.3 | 0.42 | 1.19 | -0.653 (inactive) | 0.0847 | -3.65 (inactive) | -0.457 (inactive) | -0.207 (inactive) | -0.144 (inactive) | 1.39 | 0.379 | 0.282 | 0.781 | 0.733 |
| CCOC(=O)C1=CCC(c2ccncc2)N(S(=O)(=O)c2ccc(C)cc2)C1 (stereo not given) | 0.871 | 1.25 | 1.5 | 1.01 | 0.844 | 0.454 | -0.497 | 0.353 | 0.829 | -0.786 (inactive) | 0.637 | -4.28 (inactive) | -0.83 (inactive) | 0.546 (inactive) | 0.882 (inactive) | 3.08 | 0.121 | 0.344 | 1.12 | 0.245 |
| C=C(C(=O)CC[C@@H](OC(=O)c1ccccc1-c1ccccc1C(=O)O)c1ccc(OCCO)cc1)C(C)C | 1.19 | 0.977 | -0.118 | 0.691 | 1.2 | 1.77 | 0.58 | 1.26 | 0.889 | -2.66 (inactive) | 1.04 | 0.0006 (inactive) | -0.367 (inactive) | 3.88 (inactive) | 2.07 (inactive) | 0.0206 | -0.0468 | -0.13 | 0.261 | 2.1 |
| CC(C)C(=C=CC[C@H](O)c1cccc(OCCO)c1)C[C@H](O)c1ccccn1 | 0.474 | 0.534 | 0.0358 | -1.37 | 0.972 | 0.236 | 0.717 | 0.788 | 0.641 | -0.147 (inactive) | -0.103 | -0.667 (inactive) | -1.06 (inactive) | 2.25 (inactive) | 0.42 (inactive) | -0.502 | -0.0986 | -0.256 | 0.0951 | 1.45 |
| COCCOC(=O)N1C(=O)[C@@]2(c3cc(C#CCNC(N)=O)ccc31)[C@H](C(N)=O)[C@H]1C(=O)O[C@H](c3ccccc3)[C@H](c3ccccc3)N1[C@@H]2c1ccc(O)cc1 | 1.78 | -0.767 | -0.284 | -0.424 | 0.994 | 0.287 | 0.222 | 0.115 | -0.113 | -2.19 (inactive) | 0.159 | 0.29 (inactive) | -0.204 (inactive) | 0.619 (inactive) | -0.713 (inactive) | -0.0811 | 0.296 | 0.572 | -0.0113 | 0.0133 |
